Values joined by “and” are separate entries in the source; they are usually repeats but may differ in a detail not shown here. Equal entries are not always repeated. Results filed as inconclusive are left out. Active and inactive are the calls of the source. The call rests on the fitted dose curve; in most records, active means well fitted curve in the direction sought with a large enough effect; inconclusive means small, poorly fitted or top-dose-only effect, or another doubt; inactive means no such curve, though single readings can be large; an effect the other way counts as inactive or inconclusive.

A short description of experiment [1]: Cellular Toxicity (caspase-3) H-4-II-E (AID 663).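 Further: cells exposed to compound for 16 hr before readout.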 Conditions: H-4-II-E rat hepatoma, scaled: DMSO 0%, 100 µM tamoxifen 100%; series mostly up to 92.2 µM. An outline of the steps:
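Luminescence from caspase-cleaved aminoluciferin substrate, read 20 min after reagent addition, reports caspase 3/7 activation in rat H-4-II-E cells after 16 hr compound exposure. Normalized to DMSO (basal) and 100 uM tamoxifen (100%); AC50 from Hill fits.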

The nature of experiment [2]: Cellular Toxicity (caspase-3) Hek293 (AID 664).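 Further: cells exposed to compound for 16 h at 37 °C before readout.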 The following applies: HEK293 caspase-3 activation, DMSO = 0%, 100 µM tamoxifen = 100%; series mostly up to 92.2 µM. An outline of the steps:
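Activation of caspase-3/7 is measured as increased luminescence from cleaved peptide-aminoluciferin substrate in HEK293 cells treated 16 hours at 37 °C. AC50 values come from Hill-equation fits of concentration-response data.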

A short description of experiment [3]: Cellular Toxicity (caspase-3) N2a (AID 665).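 Further: compound exposure lasted 16 h at 37 °C before readout.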 Conditions: N2a cells, luminescence, normalized: DMSO 0%, 10 µM staurosporine 100%; series mostly up to 92.2 µM. An outline of the steps: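 Plated mouse neuroblastoma N2a cells received titrated compounds for 16 h in complete medium. Caspase activity was then detected with a peptide-aminoluciferin luminescent reagent.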

The nature of experiment [4]: Cellular Toxicity (caspase-3) NIH 3T3 (AID 666). Conditions: NIH 3T3 caspase-3 activation, apoptosis/toxicity, 0% DMSO, 100% is 100 µM tamoxifen; series mostly up to 92.2 µM. An outline of the steps:
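Concentration-response qHTS in NIH 3T3 mouse fibroblasts scores caspase-3/7 activation as rising luminescence after 16 hr compound exposure. Signals are scaled between DMSO-only and 100 uM tamoxifen.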

Experiment [5] is described as follows: Cellular Toxicity (caspase-3) Renal Proximal Tubule (AID 667).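 Further: cells exposed to compound for 16 hours at 37 °C before detection.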 Conditions: renal proximal tubule cells, primary cells freshly taken from rat, solvent-only wells 0%, staurosporine 100%; series mostly up to 91.7 µM. Summed up:
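AC50 derived by standard Hill fit of concentration-response data, normalized between DMSO basal and 10 uM staurosporine as 100% stimulation. Cells: primary rat kidney proximal tubule, 16 h treatment at 37 °C.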

The target of experiment [6] is Guanine nucleotide-binding protein G(i) subunit alpha-1 (Homo sapiens) (UniProt P63096). Briefly: qHTS Assay for Inhibitors of RGS12 GoLoco Motif Activity (Green Fluorophore) (AID 879).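 Further: negative values mean loss of peptide binding seen as reduced polarization.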 Conditions: Galphai1/FITC-RGS12 GoLoco peptide, fluorescence polarization; series mostly up to 57.1 µM. Summed up: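 Fluorescence polarization assay: 50 nM Gαi1 with 10 nM FITC-labeled RGS12 GoLoco peptide in 10 mM Tris pH 7.5, 150 mM NaCl, 0.1 mM GDP, 0.05% NP40, 10 min at room temperature with compound.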
(qHTS replaces the single test concentration by a dilution series.)

The target of experiment [7] is Cytochrome P450 3A4 (Homo sapiens) (UniProt P08684). Kind of experiment: qHTS Assay for Activators of Cytochrome P450 3A4 (AID 885). Further: nearly all actives have a fitted effect of over 65% in size. Conditions: recombinant CYP3A4, Luciferin-PPXE luminescence, 60 min; series mostly up to 57.1 µM. An outline of the steps: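 Quantitative HTS format: compounds preincubated with 20nM human CYP3A4 and Luciferin-PPXE substrate at KM, reaction started by NADPH regeneration, stopped after 60 min, luciferase luminescence read 20 min later.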

In experiment [8] the target is Cytochrome P450 2D6 (Homo sapiens) (UniProt P10635). Kind of experiment: qHTS Assay for Inhibitors and Substrates of Cytochrome P450 2D6 (AID 891). Further: nearly all actives have a fitted effect of over 60% in size. Further: potency means the concentration at half of the fitted maximal effect. Conditions: recombinant CYP2D6, luciferin-ME EGE luminescence; series mostly up to 57.1 µM. An outline of the steps:
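Human CYP2D6 (5 nM) with 30 uM Luciferin-ME EGE (at Km) in 100 mM KPO4, compound preincubated 10 min, then NADPH regeneration system for 60 min at room temperature. Luciferin read by luminescence; normalized to 1.43 uM quinidine.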

The target in experiment [9] is Cytochrome P450 2C9 (Homo sapiens) (UniProt P11712). Kind of experiment: qHTS Assay for Inhibitors and Substrates of Cytochrome P450 2C9 (AID 883). Further: nearly all actives have a fitted effect of over 60% in size. Further: potency means the concentration at half of the fitted maximal effect. The following applies: recombinant CYP2C9, luciferin-H luminescence, 60 min; series mostly up to 57.1 µM. Summed up: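 Human CYP2C9 (10nM) hydroxylated Luciferin-H (100uM, at its KM) to luciferin in 25mM KPO4. Compound was preincubated 10 min at 37C, then NADPH regeneration started a 60 min reaction at 37C. Luminescence was read after detection reagent, normalized to 57uM sulphaphenazole.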

Experiment [10] has as its target Cytochrome P450 3A4 (Homo sapiens) (UniProt P08684). Briefly: qHTS Assay for Inhibitors and Substrates of Cytochrome P450 3A4 (AID 884). Further: nearly all actives have a fitted effect of over 50% in size. The following applies: recombinant CYP3A4, Luciferin-PPXE luminescence; series mostly up to 57.1 µM. An outline of the steps: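 20 nM human CYP3A4 with 25 uM Luciferin-PPXE (at KM) in 200 mM KPO4, preincubated 10 min with compound; NADPH regeneration started a 60 min RT reaction. Luciferin detected by luminescence, normalized to 57 uM ketoconazole as full inhibition.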

Chain of Guanine nucleotide-binding protein G(i) subunit alpha-1 (Homo sapiens) (P63096 whole entry, looked up): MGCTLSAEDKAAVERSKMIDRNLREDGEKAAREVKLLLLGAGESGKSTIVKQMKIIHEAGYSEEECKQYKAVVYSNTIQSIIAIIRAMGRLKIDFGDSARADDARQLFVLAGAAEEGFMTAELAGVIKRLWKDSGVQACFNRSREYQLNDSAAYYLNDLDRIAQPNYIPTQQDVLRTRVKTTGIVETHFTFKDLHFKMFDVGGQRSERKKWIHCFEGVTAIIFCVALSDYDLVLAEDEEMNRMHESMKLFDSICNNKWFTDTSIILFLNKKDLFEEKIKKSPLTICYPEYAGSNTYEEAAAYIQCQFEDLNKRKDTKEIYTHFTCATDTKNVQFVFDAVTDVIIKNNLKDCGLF
Chain of Cytochrome P450 2C9 (Homo sapiens) (P11712 whole entry, looked up): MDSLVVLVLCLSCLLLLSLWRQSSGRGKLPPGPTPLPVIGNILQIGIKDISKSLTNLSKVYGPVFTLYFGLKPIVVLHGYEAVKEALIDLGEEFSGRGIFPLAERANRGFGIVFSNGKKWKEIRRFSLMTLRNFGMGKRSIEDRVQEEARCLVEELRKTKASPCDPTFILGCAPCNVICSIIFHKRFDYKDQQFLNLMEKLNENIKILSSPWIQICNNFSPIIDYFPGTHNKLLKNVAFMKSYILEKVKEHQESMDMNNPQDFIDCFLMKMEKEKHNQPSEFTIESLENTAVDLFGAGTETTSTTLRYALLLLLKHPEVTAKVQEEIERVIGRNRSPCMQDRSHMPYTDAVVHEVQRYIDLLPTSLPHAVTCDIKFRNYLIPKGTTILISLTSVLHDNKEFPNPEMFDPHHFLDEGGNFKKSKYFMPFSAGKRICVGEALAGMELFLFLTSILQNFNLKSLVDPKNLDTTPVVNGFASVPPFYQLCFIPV
Chain of Cytochrome P450 2D6 (Homo sapiens) (P10635 whole entry, looked up): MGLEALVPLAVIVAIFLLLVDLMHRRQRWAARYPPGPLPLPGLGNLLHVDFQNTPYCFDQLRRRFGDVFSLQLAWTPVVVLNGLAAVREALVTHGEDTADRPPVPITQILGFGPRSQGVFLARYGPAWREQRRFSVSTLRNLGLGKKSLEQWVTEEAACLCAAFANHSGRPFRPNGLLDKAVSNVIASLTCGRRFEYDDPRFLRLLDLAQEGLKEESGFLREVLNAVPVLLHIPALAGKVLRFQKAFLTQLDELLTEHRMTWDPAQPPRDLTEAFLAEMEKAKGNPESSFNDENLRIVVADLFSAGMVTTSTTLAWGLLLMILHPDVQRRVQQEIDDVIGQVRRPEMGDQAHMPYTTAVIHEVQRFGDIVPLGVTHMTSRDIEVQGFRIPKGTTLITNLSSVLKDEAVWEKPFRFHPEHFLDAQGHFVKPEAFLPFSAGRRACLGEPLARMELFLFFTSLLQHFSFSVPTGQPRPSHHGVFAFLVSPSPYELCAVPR
Chain of Cytochrome P450 3A4 (Homo sapiens) (P08684 whole entry, looked up): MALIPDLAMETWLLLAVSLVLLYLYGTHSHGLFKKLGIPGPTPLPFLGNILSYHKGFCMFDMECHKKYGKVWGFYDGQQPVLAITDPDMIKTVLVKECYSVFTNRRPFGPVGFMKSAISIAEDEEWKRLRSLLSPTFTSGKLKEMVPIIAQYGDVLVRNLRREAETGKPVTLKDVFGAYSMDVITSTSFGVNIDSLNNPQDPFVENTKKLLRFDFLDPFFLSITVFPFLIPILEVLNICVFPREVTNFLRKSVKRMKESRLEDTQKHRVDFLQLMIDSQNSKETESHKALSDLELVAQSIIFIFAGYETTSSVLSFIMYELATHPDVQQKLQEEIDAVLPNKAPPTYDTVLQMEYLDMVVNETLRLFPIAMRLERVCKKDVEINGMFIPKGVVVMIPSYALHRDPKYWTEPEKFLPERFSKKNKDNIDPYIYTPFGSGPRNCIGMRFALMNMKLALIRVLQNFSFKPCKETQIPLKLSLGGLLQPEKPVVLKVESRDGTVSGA

As to `COc1ccc(CN(CCN(C)C)c2ccccn2)cc1`, the outcome in [1], in [2], in experiment [3], in [4] and in experiment [5] was inactive. The Potency entry in experiment [6] and in [7] was “inactive” throughout. In addition, in experiment [8], the Potency was 501 nM (active) and 126 nM (active).

Regarding `O=C(O)CN(CCN(CC(=O)O)CC(=O)O)CCN(CC(=O)O)CC(=O)O`, in experiment [6], the Potency result was “inactive”.

Regarding `C[N+](C)(C)CCCCCCCCCC[N+](C)(C)C`, the Potency result in experiment [6] was “inactive”.

Turning to `COC(=O)[C@H]1[C@H]2C[C@@H]3c4[nH]c5cc(OC)ccc5c4CCN3C[C@H]2C[C@@H](OC(=O)c2cc(OC)c(OC)c(OC)c2)[C@@H]1OC`, the result in experiment [2], in experiment [3], in experiment [4] and in [5] was inactive. Further, the Potency result in [6] and in experiment [7] was “inactive” throughout.

For the molecule `NC(=O)N1c2ccccc2C=Cc2ccccc21`, the call in experiment [1], in [2], in experiment [3], in experiment [4], in experiment [5] and in [10] was inactive. The Potency result in [6], in experiment [9] and in experiment [8] was “inactive” each time.

Regarding `Cc1nc2c([nH]1)c(=O)n(C)c(=O)n2Cc1ccco1`, the Potency entry in experiment [6] is “inactive”.

For the molecule `CC(=O)Oc1cc(C(C)C)c(OCCN(C)C)cc1C`, the Potency entry in experiment [6] was “inactive”.

With `CCn1nc(C(=O)O)c(=O)c2cc3c(cc21)OCO3`, the Potency result in experiment [6] was “inactive”.

As to `O=C(CCCN1CCC(O)(c2cccc(C(F)(F)F)c2)CC1)c1ccc(F)cc1`, the Potency result in experiment [6] was “inactive”.

As to `O=C1CC2(CCCC2)CC(=O)N1CCCCN1CCN(c2ncccn2)CC1`, in experiment [6], the Potency entry is “inactive”.

For the molecule `COCC(=O)O[C@]1(CCN(C)CCCc2nc3ccccc3[nH]2)CCc2cc(F)ccc2[C@@H]1C(C)C`, the Potency result in experiment [6] is “inactive”.

Consider `CCCCOCCOCCOCc1cc2c(cc1CCC)OCO2`, for which the call in experiment [1], in [2], in experiment [3], in [4] and in [5] was inactive.

For `CCCCNc1ccc(C(=O)OCCN(C)C)cc1`, in experiment [6], the Potency result is “inactive”.

Take `C(=C\c1ccccc1)/CN1CCN(C(c2ccccc2)c2ccccc2)CC1`: the Potency result in [6] is “inactive”.

`CCc1c(C)[nH]c2c1C(=O)C(CN1CCOCC1)CC2` (centres undefined): the Potency result in experiment [6] is “inactive”.

As to `Nc1ncn([C@@H]2O[C@H](CO)[C@@H](O)[C@H]2O)c(=O)n1`, the result in experiment [1], in [2], in experiment [3], in experiment [4] and in [5] was inactive. For the same molecule, the Potency entry in experiment [6] is “inactive”.

Turning to `O=C(O)CN(CCOCCOCCN(CC(=O)O)CC(=O)O)CC(=O)O`, in experiment [6], the Potency result was “inactive”.

As to `CCN(CC)CCNC(=O)c1ccc(NC(C)=O)cc1`, the Potency entry in experiment [6] was “inactive”.

Consider `C[C@]12CCC(=O)C=C1CC[C@@H]1[C@@H]2CC[C@@]2(C)[C@H]1CC[C@]2(O)C(=O)CO`, for which the Potency entry in [6] was “inactive”.

Regarding `CCNC(=O)N1CCN(CCCC(c2ccc(F)cc2)c2ccc(F)cc2)CC1`, in [6], the Potency result was “inactive”.

For the molecule `COc1cc(C(=O)OCCCN2CCCN(CCCOC(=O)c3cc(OC)c(OC)c(OC)c3)CC2)cc(OC)c1OC`, the Potency result in experiment [6] is “inactive”.

`O=c1[nH]c(=O)n([C@H]2C[C@H](O)[C@@H](CO)O2)cc1Br`: the molecule was classed as inactive in experiment [1], in experiment [2], in [3], in experiment [4], in [5] and in experiment [10]. Besides, in experiment [6], the Potency entry was “inactive”.

Turning to `NC(=Nc1ccccc1)Nc1ccccc1`, the molecule was classed as inactive in experiment [1], in [2], in experiment [3], in experiment [4], in [5] and in experiment [10].

As to `Nc1nc(N)c2nc(-c3ccccc3)c(N)nc2n1`, the call in experiment [1], in experiment [2], in experiment [3], in experiment [4] and in experiment [5] was inactive. Besides, in [6], the Potency entry was “inactive”.

In the case of `CN=C(NC#N)NCCSCc1nc[nH]c1C`, the call in [1], in [2], in experiment [3], in experiment [4] and in [5] was inactive. Also, the Potency result in experiment [6], in [9] and in experiment [8] was “inactive” each time.

Take `CSc1ccc(C(=O)c2[nH]c(=O)[nH]c2C)cc1`: the Potency result in experiment [6] was “inactive”.

`CCN(CC)CCOCCOC(=O)C1(c2ccccc2)CCCC1`: in [6], the Potency entry was “inactive”.

Take `CN/C(=C\[N+](=O)[O-])NCCSCc1ccc(CN(C)C)o1`: the Potency result in experiment [6] is “inactive”.

For the molecule `CCN(CC)CC(=O)Nc1c(C)cccc1C`, in experiment [6], the Potency entry was “inactive”.

Regarding `CCCCNC(=O)NS(=O)(=O)c1ccc(C)cc1`, the outcome in [1], in [2], in experiment [3], in experiment [4] and in experiment [5] was inactive. The Potency entry in [6] and in experiment [8] was “inactive” throughout.

Consider `CN(C)CCCN1c2ccccc2Sc2ccccc21`, for which the Potency entry in experiment [6] is “inactive”.

`COc1cc(Cc2cnc(N)nc2N)cc(OC)c1OC`: the call in experiment [1], in [2], in experiment [3], in [4] and in experiment [5] was inactive. For the same molecule, the Potency result in [6] is “inactive”.

On to `CN1CCN(CC(=O)N2c3ccccc3C(=O)Nc3cccnc32)CC1`, for which the Potency result in experiment [6] was “inactive”. The outcome in experiment [10] was inactive.

Consider `CC(C)NNC(=O)c1ccncc1`, for which the Potency result in [6] is “inactive”. Further, the result in [10] was inactive.

`Cc1scc2c1N(C(=O)CN1CCN(C)CC1)c1ccccc1NC2=O`: the Potency entry in [6] is “inactive”. Further, the figures for the Potency in [9] and in experiment [8] were 2.51 µM (active) and 5.01 µM (active), respectively. In addition, the result in experiment [10] was inactive.

For the molecule `O=C(O)CCCCCCCC(=O)O`, in experiment [6], the Potency result was “inactive”. For the same molecule, in [10], the result was inactive.

As for `CC(=O)Nc1nnc(S(N)(=O)=O)s1`, the Potency result in experiment [6], in experiment [9] and in experiment [8] was “inactive” each time. Further, in [10], the outcome was inactive.

On to `OCCN1CCN(CCCN2c3ccccc3C=Cc3ccccc32)CC1`, for which the Potency entry in [6] and in experiment [7] was “inactive” each time.

For `COc1cc2c(cc1OC)-c1cc(=Nc3c(C)cc(C)cc3C)n(C)c(=O)n1CC2`, the Potency entry in experiment [6] and in experiment [7] was “inactive” throughout. The Potency in [9] was 1.26 µM (active).

These data come from PubChem BioAssay (NCATS).
